The test system of test [1] is TRPC4 beta (transient receptor potential cation channel C4), mouse. Description: activators of mouse TRPC4 channel, confirmation, cell-based, Fluo4 calcium, HEK293 TRPC4beta/mu-opioid, duplicates, 10 µM (AID 2426). To be noted: Fluo4 calcium fluorescence, at 10 µM; stronger effect = higher value.
The test system of test [2] is transient receptor potential cation channel C4 beta (TRPC4), mouse. Description: activators of mouse TRPC4 channel, confirmation, cell-based, second round, Fluo4, HEK293 TRPC4beta/mu-opioid, 1 µM (AID 2461;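 active means primary screen active and over 50% activation in each of two duplicate runs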). The settings on record: Fluo4 calcium fluorescence, at 1 µM; stronger effect = higher value.
Test [3] has as its system TRPC4 (transient receptor potential cation channel C4 beta), mouse. Description: positive allosteric modulators of mouse TRPC4, confirmation, cell-based, second round, Fluo-4, HEK293 TRPC4beta/mu-opioid, 1 µM (AID 2554;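 active means primary screen hit whose fluorescence ratio, in both repeats, exceeds the weak agonist control mean by 3 SD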). To be noted: DAMGO EC20, Fluo-4 calcium flux, at 1 µM; stronger effect = higher value. Background: A change in cytosolic calcium serves as a functional read-out for many receptors and channels.

Test [4] concerns TRPC4 beta (transient receptor potential cation channel C4), mouse. Description: positive allosteric modulators of mouse TRPC4, confirmation, cell-based, Fluo-4, HEK293 TRPC4beta/mu-opioid (AID 2555;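 active means primary screen hit whose calcium fluorescence ratio, in both repeats, exceeds the weak agonist control mean by 3 SD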). To be noted: DAMGO EC20, Fluo-4 calcium flux, at 10 µM; stronger effect = higher value.
Test [5] has as its target Short transient receptor potential channel 4 (Mus musculus) (UniProt Q9QUQ5). Kind of test: inhibitors of mouse TRPC4 channel, confirmation, cell-based, Fluo4, HEK293 TRPC4beta/mu-opioid (AID 2636;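 active means calcium signal cut by more than 3 SD below the full-agonist control yet still positive, in both repeats and the earlier primary screen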). The settings on record: DAMGO, Fluo4 calcium flux, at 10 µM; stronger effect = higher value.
The target is the same in test [6]. Kind of test: inhibitors of mouse TRPC4 channel, confirmation, cell-based, second round, Fluo4, HEK293 TRPC4beta/mu-opioid, 1 µM (AID 2637;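 active means calcium signal ratio cut to more than 3 SD under the fully stimulated control mean yet still positive, in both repeats and the primary screen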). The settings on record: Fluo4 calcium flux, DAMGO, at 1 µM; stronger effect = higher value.
Test [7] has the same target. Description: mouse TRPC4 channel activators, dose response, cell-based, HEK293 TRPC4/mu-opioid, Fluo-4 calcium (AID 434937;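 active means primary screen activator hit with a dose response curve and TRPC4 channel activation at any tested dose; inactive means no activation, no dose response, or not a primary hit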).
The target is the same in test [8]. Kind of test: TRPC4 positive allosteric modulators, dose response, cell-based, HEK293 TRPC4/mu-opioid, Fluo-4 calcium, EC20 DAMGO (AID 434941;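 active means earlier screen potentiator hit that boosts the TRPC4 ion channel at some dose, with a dose response; inactive means no potentiation, no dose response, or not a prior hit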;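 further: calcium entry triggered by an EC20 dose of DAMGO at the co-expressed mu-opioid receptor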).
The target is the same in test [9]. Description: mouse TRPC4 channel inhibitors, dose response, cell-based, HEK293 TRPC4/mu-opioid, Fluo-4 calcium (AID 434942;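 active means primary screen inhibitor hit that blocks the TRPC4 channel at some tested dose, yielding a dose curve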).
Test [10] addresses Short transient receptor potential channel 6 (Mus musculus) (UniProt Q61143). Description: inhibition of mouse TRPC6 channel, confirmation, selectivity assay for TRPC4 inhibitor project, cell-based, HEK293, membrane potential dye, duplicate (AID 434948;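 active means active in primary screen and both duplicates, each dropping signal beyond three positive-control SD with fluorescence still positive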). To be noted: HEK293 TRPC6, membrane potential dye fluorescence, at 10 µM, stimulated with maximal-effect acetylcholine; stronger effect = higher value.

The target is the same in test [11]. Kind of test: activation of mouse TRPC6 channel, confirmation, selectivity assay for TRPC4 activator project, cell-based, HEK293, membrane potential dye, duplicate (AID 434950;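 active means membrane potential signal rise above negative control mean plus 3 SD in both duplicates, also active in the earlier TRPC4 screen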). To be noted: HEK293 TRPC6, membrane potential fluorescence, at 10 µM; stronger effect = higher value.
The target is the same in test [12]. Description: TRPC6 potentiation by TRPC4 potentiator hits, confirmation, selectivity assay for TRPC4 potentiator project, HEK293 cells, membrane potential dye, duplicate (AID 434952;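 active means compound raising the membrane signal above positive-control mean plus 3 SD in both repeats, and a primary screen hit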). The settings on record: HEK293 TRPC6, membrane potential dye fluorescence, at 10 µM, maximal acetylcholine added after compound; stronger effect = higher value.
Test [13] has as its target Short transient receptor potential channel 4 (Mus musculus) (UniProt Q9QUQ5). Description: calcium flux activators in TRPC4/5HT1a cells, counter-screen for TRPC4 activator project, cell-based, second counter screen, HEK293 TRPC4/5HT1a, Fluo-4 (AID 434977;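 active means calcium signal rise above buffer-control mean plus 5 SD in both duplicates, and also a hit in the primary screen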). The settings on record: Fluo-4 calcium flux, at 10 µM; stronger effect = higher value.
Test [14] in a line: calcium flux inhibitors in TRPC4/5HT1a cells, confirmation, counter-screen for TRPC4 inhibitor project, cell-based, second counter screen, HEK293 TRPC4/5HT1a, Fluo-4 (AID 434978;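 active means primary screen active whose calcium signal fell more than 3 SD beyond the full-serotonin control mean in both duplicate plates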;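 further: serotonin given first at submaximal then at maximal dose after compound preincubation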). The settings on record: Fluo-4 calcium flux, at 10 µM, serotonin added to trigger calcium flux; stronger effect = higher value.
Test [15] deals with TRPC4 (mouse), co-expressed with 5HT1a in HEK293. Kind of test: calcium flux potentiators in TRPC4/5HT1a cells, confirmation, counter-screen for TRPC4 potentiator project, cell-based, second counter screen, HEK293 TRPC4/5HT1a, Fluo-4 (AID 434979;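 active means signal rise over 3 SD above mean of control wells given weak agonist, in both repeats and first screen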). To be noted: Fluo-4 calcium flux, at 10 µM, serotonin added at its EC20 dose; stronger effect = higher value.
The nature of test [16]: calcium flux activation in mu-opioid HEK293 cells, confirmation, counter-screen for TRPC4 activator project, cell-based, HEK293 mu-opioid receptor line (AID 449723;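 active means hit in primary screen, with calcium signal over 5 SD above buffer well mean in both duplicates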;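 further: counter screen cells carry the mu-opioid receptor alone and lack TRPC4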). To be noted: Fluo-4 calcium fluorescence, at 10 µM; stronger effect = higher value.
The nature of test [17]: calcium flux enhancement in mu-opioid HEK293 cells, confirmation, counter-screen for TRPC4 allosteric potentiator project, cell-based, HEK293 mu-opioid receptor line (AID 449724;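 active means calcium signal rise more than 3 SD above the low-dose agonist control mean, in both duplicate plates and the primary screen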;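 further: HEK293 cells carrying mu-opioid receptor only with no TRPC4 channel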). To be noted: Fluo-4 calcium flux, at 10 µM, compound added before EC20 DAMGO stimulus; stronger effect = higher value.
A short description of test [18]: thallium flux activation in parental CHO cells, counter-screen for KCNQ1 potentiator project (AID 493006;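 active means duplicate-averaged activation above buffer control mean plus 5 SD of those controls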;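 on activation: fluorescence ratio of max minus min over baseline after K+ and Tl+ depolarization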). To be noted: parental CHO-K1 cells, FluxOR thallium flux, at 10 µM; stronger effect = higher value. A general note: Counterscreens check selectivity or assay interference.
Test [19] concerns the target Potassium voltage-gated channel subfamily KQT member 1 (Homo sapiens) (UniProt P51787). Kind of test: KCNQ1 potassium channel potentiators, confirmation, FluxOR thallium flux, CHO cells, duplicates (AID 493007;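 active means potentiation averaged over duplicate wells exceeding buffer-only control mean by more than 3 SD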;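 on outcome: cells depolarized by a potassium plus thallium sulfate stimulus after compound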;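 on potentiation: 0% = buffer-only wells and 100% = R-L3 activator control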). The settings on record: KCNQ1 cell line, FluxOR thallium flux fluorescence, at 10 µM; stronger effect = higher value, % of reference activator effect, buffer zero.
The target in test [20] is Potassium voltage-gated channel subfamily KQT member 2 (Rattus norvegicus) (UniProt O88943). Description: rat KCNQ2 channel potentiation, selectivity assay for KCNQ1 potentiator project, KCNQ2-CHO-K1 cells (AID 493009;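 active means mean duplicate potentiation above the buffer control mean plus 5 SD of buffer wells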;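 further: assay conditions were tuned for KCNQ1 rather than KCNQ2 modulators; signal is max minus min fluorescence divided by baseline after thallium stimulus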). The settings on record: FluxOR thallium flux fluorescence, at 10 µM; stronger effect = higher value, scaled: buffer 0, activator control 100.
Potassium voltage-gated channel subfamily KQT member 2 (Rattus norvegicus), sequence (O88943 whole entry, looked up): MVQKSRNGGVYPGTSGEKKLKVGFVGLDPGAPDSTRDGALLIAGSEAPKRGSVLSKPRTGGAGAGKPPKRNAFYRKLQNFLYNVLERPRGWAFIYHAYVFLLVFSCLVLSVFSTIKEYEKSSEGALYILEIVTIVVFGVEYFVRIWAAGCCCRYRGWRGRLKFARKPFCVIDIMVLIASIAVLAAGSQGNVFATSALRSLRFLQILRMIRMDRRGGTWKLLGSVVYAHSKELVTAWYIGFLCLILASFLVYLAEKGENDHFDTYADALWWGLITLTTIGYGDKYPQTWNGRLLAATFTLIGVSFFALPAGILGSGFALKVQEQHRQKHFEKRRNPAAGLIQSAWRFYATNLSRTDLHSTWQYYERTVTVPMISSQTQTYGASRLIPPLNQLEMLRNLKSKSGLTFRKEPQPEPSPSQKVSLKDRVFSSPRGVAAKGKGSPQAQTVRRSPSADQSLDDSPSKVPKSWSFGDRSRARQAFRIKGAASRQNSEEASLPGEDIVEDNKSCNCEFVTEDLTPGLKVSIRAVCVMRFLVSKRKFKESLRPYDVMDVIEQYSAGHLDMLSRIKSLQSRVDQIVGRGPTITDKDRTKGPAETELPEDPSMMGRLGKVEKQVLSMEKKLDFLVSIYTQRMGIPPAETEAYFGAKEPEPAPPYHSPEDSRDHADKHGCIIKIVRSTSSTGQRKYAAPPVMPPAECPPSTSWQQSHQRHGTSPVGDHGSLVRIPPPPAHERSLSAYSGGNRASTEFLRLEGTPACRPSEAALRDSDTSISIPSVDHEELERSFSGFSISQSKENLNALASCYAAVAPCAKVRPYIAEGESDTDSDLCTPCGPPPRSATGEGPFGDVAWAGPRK

For some assays here: Entries with a potency or affinity are not part of this list. Active and inactive are the calls of the source.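 How the source made its calls, unless noted: active means fluorescence ratio normalized to control raised more than 50% in primary screen plus both repeat runs; inactive means the rest.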

Short transient receptor potential channel 6 (Mus musculus), sequence (Q61143 whole entry, looked up): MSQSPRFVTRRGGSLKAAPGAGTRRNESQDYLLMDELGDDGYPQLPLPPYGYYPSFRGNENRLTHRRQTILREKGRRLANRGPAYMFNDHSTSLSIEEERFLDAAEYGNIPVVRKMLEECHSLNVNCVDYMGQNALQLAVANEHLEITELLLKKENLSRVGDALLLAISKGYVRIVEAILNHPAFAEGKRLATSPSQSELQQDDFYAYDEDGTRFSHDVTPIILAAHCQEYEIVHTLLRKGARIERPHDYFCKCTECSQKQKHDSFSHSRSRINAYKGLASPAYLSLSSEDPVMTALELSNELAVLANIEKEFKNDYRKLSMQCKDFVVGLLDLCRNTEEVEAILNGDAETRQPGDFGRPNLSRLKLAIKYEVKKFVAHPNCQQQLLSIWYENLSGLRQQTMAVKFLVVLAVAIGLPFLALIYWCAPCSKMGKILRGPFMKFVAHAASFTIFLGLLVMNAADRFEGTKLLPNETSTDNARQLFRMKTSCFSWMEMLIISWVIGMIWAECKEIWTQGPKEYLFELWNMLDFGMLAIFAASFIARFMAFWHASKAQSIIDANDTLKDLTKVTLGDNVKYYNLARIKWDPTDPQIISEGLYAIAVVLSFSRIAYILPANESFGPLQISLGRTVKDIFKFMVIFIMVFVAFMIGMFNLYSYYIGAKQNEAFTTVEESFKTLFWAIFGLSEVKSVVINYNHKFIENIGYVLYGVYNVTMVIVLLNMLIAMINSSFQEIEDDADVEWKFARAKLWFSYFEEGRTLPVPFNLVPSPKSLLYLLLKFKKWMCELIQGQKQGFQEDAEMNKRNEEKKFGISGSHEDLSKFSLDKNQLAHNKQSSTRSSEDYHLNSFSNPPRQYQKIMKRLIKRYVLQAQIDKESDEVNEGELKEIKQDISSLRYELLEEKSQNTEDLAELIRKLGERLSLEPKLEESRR
Short transient receptor potential channel 4 (Mus musculus), sequence (Q9QUQ5 whole entry, looked up): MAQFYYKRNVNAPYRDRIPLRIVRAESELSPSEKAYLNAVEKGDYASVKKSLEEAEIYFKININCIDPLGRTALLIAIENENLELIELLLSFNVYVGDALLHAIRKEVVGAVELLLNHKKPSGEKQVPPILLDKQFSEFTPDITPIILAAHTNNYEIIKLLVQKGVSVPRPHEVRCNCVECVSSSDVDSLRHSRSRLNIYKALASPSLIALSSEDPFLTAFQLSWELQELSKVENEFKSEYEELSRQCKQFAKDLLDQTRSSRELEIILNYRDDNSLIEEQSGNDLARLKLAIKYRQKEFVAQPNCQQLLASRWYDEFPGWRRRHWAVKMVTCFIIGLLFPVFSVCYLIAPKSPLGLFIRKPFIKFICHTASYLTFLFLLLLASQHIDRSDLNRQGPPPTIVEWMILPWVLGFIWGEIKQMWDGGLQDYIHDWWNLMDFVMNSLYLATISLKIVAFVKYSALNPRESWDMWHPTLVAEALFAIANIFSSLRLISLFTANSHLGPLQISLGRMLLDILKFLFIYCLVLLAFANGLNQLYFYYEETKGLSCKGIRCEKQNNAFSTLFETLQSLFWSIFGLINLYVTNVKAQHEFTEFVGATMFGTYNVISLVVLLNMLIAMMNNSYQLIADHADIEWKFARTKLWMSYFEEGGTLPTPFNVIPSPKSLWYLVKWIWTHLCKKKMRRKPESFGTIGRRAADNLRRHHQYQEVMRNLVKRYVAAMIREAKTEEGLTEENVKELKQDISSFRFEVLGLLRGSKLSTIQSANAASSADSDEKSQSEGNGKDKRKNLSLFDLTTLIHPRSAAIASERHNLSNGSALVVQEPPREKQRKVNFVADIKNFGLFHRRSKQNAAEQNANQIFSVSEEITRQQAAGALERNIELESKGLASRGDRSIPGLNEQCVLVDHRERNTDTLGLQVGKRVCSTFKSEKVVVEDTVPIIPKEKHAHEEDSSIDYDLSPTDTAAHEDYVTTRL
Potassium voltage-gated channel subfamily KQT member 1 (Homo sapiens), sequence (P51787 whole entry, looked up): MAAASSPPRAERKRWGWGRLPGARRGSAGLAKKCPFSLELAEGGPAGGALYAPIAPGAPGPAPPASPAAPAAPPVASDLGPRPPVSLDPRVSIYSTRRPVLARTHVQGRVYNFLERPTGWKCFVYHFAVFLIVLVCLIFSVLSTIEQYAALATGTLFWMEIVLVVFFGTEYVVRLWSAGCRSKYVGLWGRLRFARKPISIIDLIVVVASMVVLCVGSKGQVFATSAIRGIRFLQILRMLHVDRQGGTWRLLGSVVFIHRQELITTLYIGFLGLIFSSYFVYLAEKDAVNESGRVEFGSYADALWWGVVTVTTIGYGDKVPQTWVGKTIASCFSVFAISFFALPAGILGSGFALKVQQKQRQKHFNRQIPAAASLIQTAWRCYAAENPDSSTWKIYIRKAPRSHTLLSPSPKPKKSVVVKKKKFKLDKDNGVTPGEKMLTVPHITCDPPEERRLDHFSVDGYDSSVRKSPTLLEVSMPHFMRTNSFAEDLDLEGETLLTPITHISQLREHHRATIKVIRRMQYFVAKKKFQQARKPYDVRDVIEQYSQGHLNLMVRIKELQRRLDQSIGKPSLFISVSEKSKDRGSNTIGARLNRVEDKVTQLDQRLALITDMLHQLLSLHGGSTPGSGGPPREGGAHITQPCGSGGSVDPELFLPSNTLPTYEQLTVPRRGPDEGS

Turning to `CCCCN(CC)CCCNC(=O)c1cc2cc3ccc(C)cc3nc2o1`, the outcome in test [1], in [2], in [4], in test [5], in [6] and in test [7] was inactive. Further, the outcome in test [8], in [9], in [10], in [11], in [12] and in test [13] was inactive. Further, the result in test [14], in test [16], in [17], in test [18], in test [19] and in test [20] was inactive. The potentiation in test [3] was 19% (active); in test [15], 21.8% (active).
Turning to `COc1cc(NC(=O)CSc2ncnc3sc4c(c23)CCC(C)C4)c(C(=O)O)cc1OC` (centres undefined), the result in test [1], in test [2], in [3], in [4], in test [6] and in test [7] was inactive. Further, the result in test [8], in test [9], in [10], in [11], in test [12] and in test [13] was inactive. For the same molecule, the result in [14], in [15], in test [16] and in test [17] was inactive. The inhibition (commonly the percentage by which the read-out fell short of the control) in test [5] was 91% (active). In [18], the activation is 450% (active). Moreover, the potentiation is 297% (active) in test [19] and 506% (active) in test [20].
Consider `CN(C)CCCNc1ncnc2c1cnn2-c1ccccc1`, for which the outcome in [1], in test [2], in [5], in [6], in [7] and in test [8] was inactive. For the same molecule, the outcome in test [9], in [10], in [11], in test [12], in test [13] and in [14] was inactive. Also, the outcome in [16] and in test [17] was inactive. The potentiation was 16% (active) in test [3], 17% (active) in [4] and 28.6% (active) in test [15].
In the case of `Cc1ccc2c(c1)C1CN(C)CCC1N2C(=S)NC(=O)c1ccc(Br)cc1` (centres undefined), the outcome in test [1], in test [2], in test [3], in test [5], in [6] and in test [7] was inactive. Besides, the result in test [8], in test [9], in [10], in test [11], in test [12] and in test [13] was inactive. Moreover, the outcome in [14], in test [16] and in test [17] was inactive. Moreover, the potentiation in [4] is 15% (active); in test [15], 23.8% (active); in [19], 41% (active); in test [20] it was 200% (active). Also, the activation in test [18] is 170% (active).
For the molecule `CC(C)NS(=O)(=O)c1ccc(NC(=O)C(C)Oc2ccc(C(=O)c3ccccc3)cc2)cc1` (centres undefined), the result in [1], in test [2], in test [3], in test [5], in test [6] and in [7] was inactive. Besides, the outcome in [8], in [9], in test [10], in test [11], in [12] and in [13] was inactive. Further, the result in [14], in [16], in test [17], in test [18], in test [19] and in test [20] was inactive. For the same molecule, the potentiation in test [4] is 36% (active); in test [15], 30.1% (active).
On to `Cc1cc(C)c2c(=O)n(CC(=O)Nc3cccc(Cl)c3C)sc2n1`, for which the outcome in [1], in test [2], in test [3], in test [5], in test [6] and in [7] was inactive. Also, the result in [8], in [9], in test [10], in test [11], in test [12] and in [13] was inactive. Further, the result in test [14], in test [16], in [17], in test [18], in test [19] and in [20] was inactive. Further, the potentiation is 14% (active) in test [4] and 9.63% (active) in [15].
As for `C=CCc1cc(Cl)ccc1OCCCn1ccnc1`, the result in test [1], in [2], in test [4], in test [5], in [6] and in test [7] was inactive. Besides, the result in test [8], in [9], in test [10], in [11], in test [12] and in test [13] was inactive. Moreover, the result in test [14], in test [15], in test [16] and in test [17] was inactive. Moreover, in test [3], the potentiation is 9% (active).

Source of the values: PubChem BioAssay.
